# Results: PubChem BioAssay (NCI)
# This is part of a sample that, as a whole, favours compounds with a hit. Of some 83,000 tested, about 20% had one in any assay.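 How to read the values: 0–100, growth inhibition (40 = 60% inhibited); 0, no net growth; -100 to 0, cell death (-40 = 40% of starting cells died; -100 = all dead).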 A number with no mark means an inactive call. Calls of active or inactive are those of the source. How the source made its calls: active means growth percent below 10; inactive means the rest.
# Key:
# Test in all cases: NCI-60 one-dose screen, 48 h (100 = growth as untreated, 0 = no growth, -100 = all killed)
# Conditions in all cases: 10 µM
# [1] = tested on: HCT-15 colon
# [2] = tested on: HT29 colon
# [3] = tested on: SNB-75 CNS
# [4] = tested on: SNB-19 CNS
# [5] = tested on: PC-3 prostate
# [6] = tested on: SK-MEL-5 melanoma
# [7] = tested on: UACC-62 melanoma
# [8] = tested on: LOX IMVI melanoma
# [9] = tested on: SK-MEL-28 melanoma
# [10] = tested on: SK-MEL-2 melanoma
# [11] = tested on: EKVX NSCLC
# [12] = tested on: UO-31 renal
# [13] = tested on: TK-10 renal
# [14] = tested on: ACHN renal
# [15] = tested on: CAKI-1 renal
# [16] = tested on: CCRF-CEM leukemia
# [17] = tested on: SN12C renal
# [18] = tested on: A498 renal
# [19] = tested on: MOLT-4 leukemia
# [20] = tested on: U251 CNS
SMILES,growth [1],growth [2],growth [3],growth [4],growth [5],growth [6],growth [7],growth [8],growth [9],growth [10],growth [11],growth [12],growth [13],growth [14],growth [15],growth [16],growth [17],growth [18],growth [19],growth [20]
COc1ccc2[nH]c(O)c(N=NC(=O)c3cc(-c4ccc(C)cc4)nc4ccccc34)c2c1,62.8%,113%,95.4%,95.1%,93.6%,94.6%,96.5%,83.5%,97.5%,111%,97.6%,69.9%,117%,81%,95.5%,52.1%,–,–,–,–
Cc1ccc(NCC(=O)Nn2c(COc3ccccc3)nc3ccccc3c2=O)cc1,93%,92.4%,23.4%,6.78% (active),74.2%,85.9%,61.3%,91.6%,91.3%,87.2%,84.6%,80.8%,86.9%,72.8%,44.3%,101%,40.4%,91.9%,106%,–
O=C(NO)c1ccc(CNC(=O)[C@H]2Cc3c([nH]c4ccccc34)[C@H](c3ccc(Cl)cc3)N2)cc1,30.5%,21.5%,39.6%,–,21.4%,-70.8% (active),-49.8% (active),-88.4% (active),1.81% (active),–,25%,21.8%,4.19% (active),28.6%,29%,17.4%,15.1%,-6.62% (active),5.97% (active),-4.01% (active)
COc1ccc(-c2cc(C(=O)N=Nc3c(O)[nH]c4ccccc34)c3ccccc3n2)cc1,-83.1% (active),-15.1% (active),53.7%,–,2.92% (active),47.3%,39.5%,-73.6% (active),-41% (active),64.9%,-12.7% (active),24.5%,19.2%,-64.2% (active),-58.8% (active),49%,-38.8% (active),112%,45.1%,-67.6% (active)
O=c1oc2ccccc2cc1-c1csc(N=Nc2c(O)[nH]c3ccc(Br)cc23)n1,97%,109%,96.1%,–,89.1%,98.1%,78.1%,62.8%,105%,60.3%,73.7%,82.7%,86.8%,48.8%,84.5%,–,–,54.1%,103%,40.4%
Cc1ccc2nc(COc3ccc(C(=O)NNC(=S)NC(=O)c4ccccc4)cc3)[nH]c2c1,14.9%,43.6%,41.6%,–,50.2%,46.1%,51.9%,34%,55.6%,68.9%,51.6%,18.6%,67.8%,23.6%,26.8%,51.5%,58.1%,97.3%,52.6%,43.3%
CCN1CCN(c2ccc(NC(=O)Nc3ccc(-c4cc(C(=O)NC(C)C)c5ncccc5n4)cc3)cc2C(F)(F)F)CC1,-93.5% (active),-82.3% (active),-94.3% (active),–,-55.3% (active),-100% (active),-93.3% (active),-100% (active),-98.9% (active),-71% (active),–,-94.5% (active),-92.7% (active),-93.1% (active),-95.2% (active),-44.5% (active),-94.3% (active),-99.1% (active),–,-89.5% (active)
O=C(N=Nc1c(O)[nH]c2ccc(Br)cc12)c1ccc2nc(-c3ccccc3)[nH]c2c1,63.2%,-41.1% (active),-46.7% (active),–,-84.5% (active),-58.9% (active),-96% (active),–,-98.4% (active),-89.7% (active),-4.61% (active),27.3%,-25.5% (active),-47.3% (active),16.8%,-16% (active),-94.4% (active),-55.3% (active),-29% (active),-95.2% (active)
CCOC(=O)c1c(CSc2ccccc2)n(C)c2cc(CN(C)C)c(O)c(CN(C)C)c12,20.5%,19.8%,89.4%,–,25.1%,36.4%,48.2%,22.2%,48.6%,77.5%,36.9%,28%,75.9%,59%,57.8%,42.7%,27.2%,118%,49%,30%
CC(C)Sc1nc(NC2CC2)c(C#N)c(-c2ccccc2)n1,101%,87.3%,81.3%,–,83%,93.1%,87.1%,80.2%,110%,97.7%,77.4%,79.4%,92.9%,53.5%,56.8%,96.3%,77.5%,99.3%,102%,50.6%
O=C(CSc1nnc(-c2c[nH]c3ccccc23)n1-c1ccccc1)Nc1ccc(C(=O)/C=C/c2ccc(Br)cc2)cc1,68.1%,86.6%,86.6%,–,66%,90.5%,66.4%,81.6%,94%,101%,67.4%,52.9%,97.7%,78%,76%,90.9%,89.5%,106%,57.1%,–
O=C(CSc1nnc(-c2c[nH]c3ccccc23)n1-c1ccccc1)Nc1ccc(C(=O)/C=C/c2ccc(Cl)cc2)cc1,59.3%,86.4%,80%,–,58.9%,83.3%,62.8%,67.6%,84.1%,87.6%,59%,45.8%,91.8%,68.4%,68.2%,83.7%,83%,90.7%,58.8%,73.9%
COc1ccc(N2N=C(c3ccc4c(c3)OCCO4)CC2c2cccc(NC(=O)CCCNS(=O)(=O)c3ccc(F)cc3)c2)cc1 (stereo not drawn),67.5%,84.4%,42.4%,–,52%,64.2%,61.8%,72.5%,81.5%,88.4%,57.9%,58.8%,–,70.7%,53.9%,67.7%,–,86.5%,34%,75.4%
O=C(c1ccc(-n2c(=O)[nH]c3ccccc3c2=O)cc1)N1CCOCC1,99.2%,114%,80.9%,–,103%,107%,92.9%,–,108%,102%,101%,82.5%,97.2%,103%,89%,108%,89.8%,116%,–,105%
O=c1c2ccccc2nc(COc2ccccc2)n1/N=C/c1ccc(N2CCOCC2)cc1,80.8%,93.8%,43.9%,–,75.6%,82%,69.4%,69.6%,83.3%,70.4%,69.7%,69.3%,–,60.6%,51.9%,97.7%,68%,78.2%,117%,51.5%
O=c1[nH]n(C(=S)N/N=C/c2ccc(F)cc2)c(=O)c2ccccc12,22.9%,58.1%,97.4%,–,58.1%,73.1%,44.7%,-24.9% (active),91.5%,82.7%,88.2%,–,102%,82.5%,82%,12.8%,71.2%,105%,10.7%,25.6%
